Results: PubChem BioAssay AID1159580 (chemical genetic matrix, 2015)
The campaign covered roughly 5,500 compounds. About 2,000 (36%) were called active. About 18% were inconclusive and are not listed. Cut-off read from the data, not from the text of the source: active = normalized growth mostly below about 0.91 (no sharp cut-off); inconclusive = no clear call, values can overlap the other calls; inactive = mostly above about 0.92. The list shows a part of the results.

Assay: chemical genetic growth profiling, strain panel (AID 1159580);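 note: tested at 20 µM; growth read once vehicle control cultures reached saturation at 30 °C; 1 = growth at the plate median or of vehicle wells; lower values mean less growth of the strain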
Settings: S. cerevisiae deletion strains, growth OD
[1] = locus YAR019C, strain CDC15, active compounds read low
[2] = locus YBL105C, strain PKC1, active compounds read low
[3] = locus YBR135W, strain CKS1, active compounds read low
[4] = locus YBR136W, strain MEC1, active compounds read low
[5] = locus YBR160W, strain CDC28, active compounds read low
[6] = locus YDL017W, strain CDC7, active compounds read low
[7] = locus YDL028C, strain MPS1, active compounds read low
[8] = locus YDL101C, strain DUN1, active compounds read low
[9] = locus YDL108W, strain KIN28, active compounds read low
[10] = locus YDL132W, strain cdc53, active compounds read low
[11] = locus YDL214C, strain PRR2, active compounds read low
[12] = locus YDR052C, strain DBF4, active compounds read low
[13] = locus YDR054C, strain cdc34, active compounds read low
[14] = locus YDR226W, strain ADK1, active compounds read low
[15] = locus YDR477W, strain SNF1, active compounds read low
[16] = locus YER123W, strain YCK3, active compounds read low
[17] = locus YER133W, strain GLC7, active compounds read low
[18] = locus YFL009W, strain cdc4, active compounds read low
[19] = locus YFL029C, strain CAK1, active compounds read low
[20] = locus YFR003C, strain YPI1, active compounds read low
[21] = locus YFR019W, strain FAB1, active compounds read low
[22] = locus YFR028C, strain CDC14, active compounds read low
[23] = locus YGR040W, strain KSS1, active compounds read low
[24] = locus YGR052W, strain FMP48, active compounds read low
[25] = locus YGR092W, strain DBF2, active compounds read low
[26] = locus YHR030C, strain SLT2, active compounds read low
[27] = locus YHR079C, strain IRE1, active compounds read low
[28] = locus YHR082C, strain KSP1, active compounds read low
[29] = locus YHR205W, strain SCH9, active compounds read low
[30] = locus YIL147C, strain SLN1, active compounds read low
[31] = locus YJL095W, strain BCK1, active compounds read low
[32] = locus YJL128C, strain PBS2, active compounds read low
[33] = locus YJL157C, strain FAR1, active compounds read low
[34] = locus YJR016C, strain ILV3, active compounds read low
[35] = locus YJR066W, strain TOR1 (second series), active compounds read low
[36] = locus YJR066W, strain TOR1, active compounds read low
[37] = locus YKL048C, strain ELM1, active compounds read low
[38] = locus YKL067W, strain YNK1, active compounds read low
[39] = locus YKL101W, strain HSL1, active compounds read low
[40] = locus YKL193C, strain SDS22, active compounds read low
[41] = locus YKL203C, strain TOR2, active compounds read low
[42] = locus YLR113W, strain HOG1, active compounds read low
[43] = locus YLR133W, strain CKI1, active compounds read low
[44] = locus YLR403W, strain SFP1, active compounds read low
[45] = locus YML070W, strain DAK1, active compounds read low
[46] = locus YMR001C, strain CDC5, active compounds read low
[47] = locus YMR205C, strain PFK2 (second series), active compounds read low
[48] = locus YMR277W, strain FCP1, active compounds read low
[49] = locus YNL006W, strain LST8, active compounds read low
[50] = locus YNL020C, strain ARK1, active compounds read low
[51] = locus YNL161W, strain CBK1, active compounds read low
[52] = locus YNL183C, strain NPR1, active compounds read low
[53] = locus YNL207W, strain RIO2, active compounds read low
[54] = locus YNL222W, strain SSU72, active compounds read low
[55] = locus YNL307C, strain MCK1 (second series), active compounds read low
[56] = locus YOL078W, strain AVO1, active compounds read low
[57] = locus YOL136C, strain PFK27, active compounds read low
[58] = locus YOR061W, strain CKA2, active compounds read low
[59] = locus YOR119C, strain RIO1, active compounds read low
[60] = locus YOR231W, strain MKK1, active compounds read low
[61] = locus YOR329C, strain SCD5, active compounds read low
[62] = locus YPL031C, strain PHO85, active compounds read low
[63] = locus YPL153C, strain RAD53, active compounds read low
[64] = locus YPL204W, strain HRR25, active compounds read low
[65] = locus YPL209C, strain IPL1, active compounds read low
[66] = locus YPL256C, strain CLN2, active compounds read low
[67] = locus YPR025C, strain CCL1, active compounds read low
[68] = locus YPR106W, strain ISR1, active compounds read low
[69] = locus YPR111W, strain DBF20, active compounds read low
[70] = strain NNK1, active compounds read low
[71] = strain TSCII, active compounds read low

Measured: normalized growth

Cc1cc(C(=O)Nc2ccc(Cl)cc2)nn1C(C)(C)C
inactive: [1] 0.985 | [2] 1 | [3] 0.995 | [4] 1 | [5] 0.99 | [6] 0.995 | [7] 1.01 | [8] 0.984 | [9] 0.993 | [10] 0.989 | [11] 0.967 | [12] 1 | [13] 0.984 | [14] 0.987 | [15] 0.973 | [16] 0.955 | [17] 0.97 | [18] 0.989 | [19] 0.984 | [20] 1 | [21] 0.992 | [22] 1 | [23] 0.978 | [24] 0.958 | [25] 0.982 | [26] 1.08 | [27] 0.866 | [28] 1.15 | [29] 0.951 | [30] 0.998 | [31] 0.849 | [32] 0.942 | [33] 0.973 | [34] 0.984 | [35] 0.962 | [36] 1.11 | [37] 0.983 | [38] 0.976 | [39] 0.975 | [40] 0.993 | [41] 1.05 | [43] 0.967 | [44] 0.956 | [45] 0.958 | [46] 1 | [47] 0.966 | [48] 0.975 | [49] 0.992 | [50] 0.964 | [51] 0.986 | [52] 0.893 | [53] 0.998 | [54] 0.992 | [55] 0.977 | [56] 0.985 | [57] 0.96 | [58] 0.977 | [59] 1.02 | [60] 0.877 | [61] 1 | [62] 0.982 | [63] 0.957 | [64] 0.962 | [65] 1 | [67] 0.999 | [68] 0.979 | [69] 0.978 | [70] 0.984 | [71] 0.985
active: [42] 0.801 | [66] 0.817

Cc1nn(Cc2cccc(C(=O)Nc3ccc(Cl)cc3)c2)c(C)c1Br
inactive: [1] 0.99 | [2] 0.976 | [3] 0.986 | [4] 0.976 | [5] 0.979 | [6] 0.985 | [7] 0.978 | [8] 0.981 | [9] 0.979 | [10] 0.976 | [11] 0.96 | [12] 0.986 | [13] 0.975 | [14] 0.978 | [15] 0.959 | [16] 0.946 | [17] 0.953 | [18] 0.978 | [19] 0.982 | [20] 0.977 | [21] 0.977 | [22] 0.981 | [23] 0.965 | [24] 1.01 | [25] 0.987 | [26] 1.1 | [27] 1.11 | [28] 1.06 | [29] 1.01 | [30] 0.978 | [31] 1 | [32] 0.952 | [33] 0.968 | [34] 0.985 | [35] 0.978 | [36] 1.06 | [37] 0.961 | [38] 0.965 | [39] 0.955 | [40] 0.975 | [41] 1.04 | [42] 0.923 | [43] 0.967 | [44] 0.99 | [45] 0.954 | [46] 0.979 | [47] 0.965 | [48] 0.98 | [49] 0.994 | [50] 0.965 | [51] 0.987 | [52] 1.04 | [53] 0.978 | [54] 0.981 | [55] 1 | [56] 0.973 | [57] 0.92 | [58] 0.96 | [59] 1.02 | [60] 0.968 | [61] 0.987 | [62] 0.963 | [63] 0.957 | [64] 0.935 | [65] 0.981 | [66] 1 | [67] 0.974 | [68] 0.982 | [69] 0.97 | [70] 0.982 | [71] 0.981
